Data from PubChem BioAssay AID1566 (Sanford-Burnham Center for Chemical Genomics, 2009).
Hit rate of the full screen: of about 290,000 compounds, about 1,800 (0.62%) were called active. Only a selection was taken, and actives are over-represented in it overall. Values without a mark were called inactive. No stated cut-off is given here; in the data, active means inhibition above about 50%; inactive means the rest.

experiment: inhibition of NOD2-driven NF-kB reporter – cell-based, luminescence, uHTS, HEK293 (AID 1566); details: HEK293 NOD2/NF-kB luciferase reporter, at 4 µM, hits give high values

Row | Structure (SMILES) | inhibition
1 | O=C(O)CC1NC(=O)N(c2ccc(Cl)cc2)C1=O (stereo not drawn) | 5.4%
2 | CCCCN(Cc1ccco1)C(=O)c1cc2c(=O)[nH]c3ccc(C)cc3c2s1 | 34.9%
3 | COc1ccc(NC(=O)C(Cl)=C(Cl)Cl)cn1 | -25.2%
4 | Cc1cc(C)c2nc(Cl)c(CN(Cc3ccco3)C(=O)Nc3ccccc3C)cc2c1 | -17.6%
5 | CCOc1ccc(-c2ccc(SCC(=O)Nc3nnc(CC)s3)nn2)cc1 | -117%
6 | O=C(CSc1nnnn1C1CCCCC1)NNC(=O)c1ccco1 | 5.4%
7 | N#C/C(=C\Nc1ccc(F)c(Cl)c1)S(=O)(=O)c1ccccn1 | 0.9%
8 | COc1cc(/C=C2\C(=N)N3N=C(S(C)(=O)=O)SC3=NC2=O)cc(OC)c1OCCOc1cccc(C)c1 | 25.9%
9 | O=C(CSc1ccc(Cl)cc1)N/N=C/c1ccc([N+](=O)[O-])o1 | 69.6% (active)
10 | COc1ccc(/C=N\Nc2ncc(F)c(N3CCOCC3)n2)cc1OC | 3.5%
11 | Cc1cnnn1-c1cccc([N+](=O)[O-])c1 | -9.2%
12 | CCCN1C(=O)/C(=C/c2c(N3CCNC(=O)C3CC(=O)OCC)nc3c(C)cccn3c2=O)SC1=S (stereo not drawn) | 44.3%
13 | CC(Oc1ccccc1)C(=O)NC1=NCCS1 (stereo not drawn) | -34.9%
14 | CCOc1ccc(/C=C2\SC(=S)NC2=O)cc1OC | -106%
15 | Cc1nn(C)c(C)c1CCC(=O)N1CCCC(C(=O)c2cccc(OC(C)C)c2)C1 (stereo not drawn) | 14.2%
16 | CCC(=O)OCn1nnc2ccccc2c1=O | 7.6%
17 | Nc1nc(Nc2cccc(Cl)c2)nc(NCCO)c1[N+](=O)[O-] | 15.3%
18 | O=C(OCc1nc2ccccc2s1)c1cc2ccccc2oc1=O | -0.9%
19 | CC1Cc2ccccc2N1S(=O)(=O)c1cccc(C(=O)OCC(=O)NC2CCS(=O)(=O)C2)c1 (stereo not drawn) | -8.8%
20 | CCOC(=O)c1ccc(CC(=O)c2ccc(O)cc2O)o1 | 67.3% (active)
21 | Cc1ccccc1NC(=S)NNc1ncc(C(F)(F)F)cc1Cl | 4.9%
22 | Cc1cccc(NC(=O)Cn2c(O)c(N=NC(N)=S)c3ccccc32)c1 | -8.5%
23 | CCc1nc2ccccc2c(C(=O)OCC(=O)Nc2ccc(S(=O)(=O)N3CCOCC3)cc2)c1C | -9%
24 | Cc1nnc(NC(=O)c2c(-c3ccccc3)noc2C)s1 | 4.4%
25 | COc1ccc(NC(=O)CO/N=C(\C)c2cccs2)cc1 | -10.2%
26 | CCN(CC)C(=O)c1ccc2c(=O)n(Cc3ccc4c(c3)OCO4)c(=S)[nH]c2c1 | 10.2%
27 | O=C(CN1CCCCCCC1)N/N=C/c1ccc([N+](=O)[O-])o1 | 67.4% (active)
28 | O=C(/C=C/Nc1ccccc1Br)c1ccccn1 | 60% (active)
